Screens: PubChem BioAssay, National Center for Advancing Translational Sciences (NCATS)
HT1080 IDH1KD tx – toxicity to HT-1080 IDH1 knockdown cells (counter line); hit rate 2% among 360,000; HT-1080 IDH1 knockdown viability, ATP luminescence, 48 h; Potency, µM (titrated, usually from 46.1 µM), inactives show top-dose activity, negative = toxicity, usual class: cytotoxic; AID 686971;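 note: potency is the fitted concentration of half-maximal effect; 0% = DMSO wells and -100% = cell-free medium wells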
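Luminescent ATP read-out (CellTiter-Glo, 10 min at room temperature) after 48 h compound exposure at 37 °C gave viability of IDH1-knockdown HT-1080 cells. Activity was normalised to DMSO and cell-free wells, then fitted as concentration-response curves.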
TDP1 cell CPT – growth inhibition of DT40 Tdp1-/-;hTDP1 cells with camptothecin (screen for TDP1 inhibitors) | chicken DT40 Tdp1-/-;hTDP1 cells + 20 nM CPT, ATP luminescence, 48 h | Potency, µM (series often up to 46.2 µM), for the others: at the top dose activity change, negative = growth inhibition, usual class: inhibitors | hit rate 12% among 420,000 | AID 686979; note: potency is the fitted concentration of half-maximal effect; nearly all actives have a fitted effect of over 55% in size
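Chicken DT40 Tdp1-/- cells stably complemented with human TDP1 were seeded at 400 cells/well in medium containing 20 nM camptothecin, exposed to pin-transferred compounds, and grown at 37 °C for at least 48 hr. Viability was read as ATP luminescence.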
DT40 TDP1 no CPT – qHTS for Inhibitors of human tyrosyl-DNA phosphodiesterase 1 (TDP1): qHTS in cells in absence of CPT; hit rate 15% among 420,000; AID 686978, 2013; DT40 Tdp1-/- hTDP1 cells, no CPT, ATP luminescence, 48 h; Potency, µM (doses to about 46.2 µM), inactives show at the top dose activity change, negative = growth inhibition, hits mostly inhibitors; note: potency is the fitted concentration of half-maximal effect; nearly all actives have a fitted effect of over 55% in size
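Chicken DT40 Tdp1-/- cells complemented with human TDP1, screened without camptothecin (DMSO vehicle only), 400 cells/well. Compounds pin-transferred, cells incubated at 37 °C for at least 48 hr. Growth read as ATP-dependent luminescence (CellTiter-Glo, 30 min at RT).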
HT1080NT lethal – kills 2HG-producing HT-1080-NT fibrosarcoma cells | HT-1080-NT fibrosarcoma viability, CellTiter-Glo ATP luminescence, 48 h | Potency, µM (doses to about 46.1 µM), inactives show at the highest dose activity, negative = less viability, actives largely listed as cytotoxic | hit rate 1.6% among 360,000 | AID 686970;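 note: NT is the 2HG producing partner of a matched IDH1 knockdown line; potency is the fitted concentration of half-maximal effect; 0% = DMSO-treated cells and -100% = media-only wells without cells; nearly all actives have a fitted effect of over 55% in size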
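Viability by CellTiter-Glo luminescence after 48 h compound exposure at 37C of HT-1080-NT cells (750/well, RPMI, 5% FBS). % activity scaled between DMSO wells and medium-only wells, then curve-fitted and categorized by curve class.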
IL-1B inflam inh – blocks inflammasome-driven IL-1 beta release; THP-1 LPS/ATP IL-1B secretion, AlphaLISA, 16 h; stronger effect = lower value; activity change, % at 57.5 µM; hit rate 4.7% among 360,000; AID 743279; in the data active = activity change below about -50%; inconclusive = mostly about -30% to -49%
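THP-1 cells pretreated 1 hr with compounds (up to 57.5 uM final), then stimulated with LPS (250 ng/mL final) plus ATP (1.25 mM final); secreted IL-1B measured by AlphaLISA after 16 hr, decreased signal indicating inhibition.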
The depositor's hits bear a star; i = inactive; u = inconclusive; x = no result given; [ ] = dose if it differs, or a comment. A selection: hits, their analogues and other compounds. The true share with any hit is near 19%. Unless noted, calls come from the whole dose curve; as a rule, active = well fitted curve in the direction sought with a large enough effect; inconclusive = small, poorly fitted or top-dose-only effect, or another doubt; inactive = no such curve, though single readings can be large; an effect the other way counts as inactive or inconclusive. Unless noted, % is set by controls: 0 for no effect and ±100 for the full control effect.

SMILES | HT1080 IDH1KD tx | TDP1 cell CPT | DT40 TDP1 no CPT | HT1080NT lethal | IL-1B inflam inh
COc1ccc(-c2cc(C(F)(F)F)n3nc(C(=O)N(C)Cc4ccccc4)cc3n2)cc1OC | 5.0% | 16.4µM* | u | -1.0% | -20.7
COc1ccccc1NC(=O)NC1(C(=O)N2CCN(C)CC2)CCCCC1 | -2.1% | 4.8% | -3.9% | 0.9% | 0.9
Nc1nn(-c2ccccc2)c(N)c1N=Nc1ccc2c(c1)OCO2 | 6.51µM* | 3.66µM* | 4.11µM* | 18.4µM* | -96.8*
COc1cccc(-c2cnc3c(NC=O)cc(-c4cc(OC)c(OC)c(OC)c4)cn23)c1 | 16.4µM* | u | u | u | 22.1
O=C(NC1CCCc2c1cnn2-c1cc(F)cc(F)c1)c1ccncc1 (centres undefined) | -3.7% | -27.0% | -18.0% | 8.5% | 24.6
CCCN(CCC)C(=O)CC(c1ccccc1)C1CCOC(C)(C)C1 (centres undefined) | -1.8% | u | 23.1µM* | 5.5% | 16.3
CC(C)OC(=O)Nc1ccc2c(c1)N(C(=O)CCN(C)C)c1ccccc1CC2 | 7.7% | -26.6% | -1.1% | 1.9% | -13.3
CCOC(=O)C1=C(CN2CCN(c3ccccc3F)CC2)NC(=O)NC1c1ccc(Cl)cc1 (centres undefined) | x | 25.9µM* | 16.4µM* | x | x
CCCCCOC(=O)CSc1n[nH]c(=O)[nH]c1=O | 5.8% | 4.9% | -0.5% | 9.1% | -21.5
CC(C)(C)OC(=O)N[C@@H](Cc1ccccc1)c1nnc(SCC(N)=O)o1 | -2.6% | 3.1% | -3.5% | -1.4% | 9.3
O=c1cc(-c2ccc(C3CCCCC3)cc2)[nH][nH]1 | -29.9% | u | u | -22.6% | -15.3
O=S(=O)(NCc1ccccc1)NCc1ccc(Cl)cc1Cl | -4.1% | u | 5.0% | -4.2% | -21.4
N#Cc1ccc(OCc2nnc(SCC(=O)c3ccccc3)n2-c2ccccc2)cc1 | -7.6% | 23.1µM* | u | -7.4% | -18.7
Cn1cc(C(=O)NC2CCCCC2)c(=O)c2cc(S(=O)(=O)N3CCOCC3)ccc21 | 6.9% | -10.6% | 7.4% | 13.0% | 33.3
CC1CC(C)(C)CC2(C1)NC(=O)N(CC(=O)Nc1ccc3c(c1)OCO3)C2=O (centres undefined) | 1.0% | 3.7% | -10.7% | 4.7% | -0.5
CCC(=O)c1ccc2c(c1)OCCO2 | 6.4% | -20.6% | 2.8% | 5.7% | -6.4
CCN(CC)c1ccc(/C=N/NC(=O)Cc2nnc(NC(=O)Nc3ccccc3)s2)cc1 | 14.6µM* | u | 20.6µM* | 20.6µM* | 14.3
COc1ccc(N(CC(=O)N/N=C/c2ccco2)S(=O)(=O)c2ccccc2)cc1Cl | 6.0% | -29.0% | -8.3% | 5.2% | -9.4
CCOc1ccc(NC(=O)CN(C)C(=O)c2c(C)nn(-c3ccc(F)cc3)c2Cl)cc1OCC | 0.8% | 0.1% | -7.9% | -2.6% | -7.5
CN(CC(=O)Nc1cccc(C(F)(F)F)c1)C1=NS(=O)(=O)c2ccccc21 | 1.2% | -24.9% | -12.9% | 0.2% | 7.4
Cc1cccc(C)c1NC(=O)COc1ccc2c(C)c(Cc3ccccc3)c(=O)oc2c1 | 5.7% | u | 11.6µM* | 9.6% | 1.8
CSc1ccccc1OCc1cc(C(=O)N2CCc3sccc3C2)no1 | 12.3% | u | -0.1% | 8.5% | u
CCNC(=O)C1(C)CCCN(Cc2noc(-c3c(C)noc3C)n2)C1 (centres undefined) | 16.8% | -11.1% | -7.9% | 20.5% | 31.7
COC(=O)C1CCN(C(=O)CSc2nc3ccc(OC)cc3[nH]2)CC1 | 11.7% | -0.7% | -17.5% | 8.5% | -64.2*
Cc1ccc(NC(=O)C2C3CCCC2C3c2ccccc2)cc1 (centres undefined) | -2.0% | -20.8% | -17.0% | -3.5% | 2.5
SMILES | HT1080 IDH1KD tx | TDP1 cell CPT | DT40 TDP1 no CPT | HT1080NT lethal | IL-1B inflam inh
CCOC(=O)c1nc(-c2ccccc2)oc1N1CCOCC1 | -1.4% | u | u | -10.8% | -4.3
OC(CSc1ccccc1Cl)CN1CCN(c2ccc(F)cc2)CC1 (centres undefined) | u | 18.4µM* | 23.1µM* | u | -25.8
Cc1cc(C)cc(C(=O)OCC(=O)N2CCCCCC2)c1 | 7.0% | 3.6% | -7.9% | 21.3% | 4.3
CCCN(C(=O)c1cc(S(=O)(=O)N(C)c2ccc(OCC)cc2)ccc1C)C1CCS(=O)(=O)C1 (centres undefined) | -1.2% | u | 25.9µM* | -2.1% | -12.3
CCC(=O)N1N=C(c2ccccc2)CC1c1ccccc1 (centres undefined) | 2.6% | -1.7% | -17.4% | -1.2% | -5.4
CC(=O)Nc1nc(-c2ccccc2)c(-c2ccccc2)s1 | -10.3% | u | u | -13.2% | x
CC(Cc1cccs1)NC(=O)Nc1ccc(Cl)c(Cl)c1 (centres undefined) | u | 23.1µM* | 23.1µM* | u | -4.4
CCOC(=O)Nc1ccc2c(c1)N(C(=O)CCN1CCOCC1)c1ccccc1S2=O (centres undefined) | -22.3% | 3.66µM* | 5.8µM* | u | -62.7*
COc1cccc(CN2CC(C(=O)NCCc3ccc(C)o3)CCC2=O)c1 (centres undefined) | 2.5% | 15.4% | 15.6% | 3.4% | -11.2
Cc1ccc(SCc2cc(=O)[nH]c(Nc3nc(C)c4cccc(C)c4n3)n2)cc1 | -1.1% | u | 16.4µM* | -7.8% | 5.9
O=C(CN1CCCCC1)NC(=O)NCc1ccccc1 | 2.7% | 25.7% | 5.8% | 6.0% | 15.1
CC(=O)c1ccc(NC(=O)c2cc(-c3ccc(Cl)c(Cl)c3)on2)cc1 | x | -5.4% | 18.8% | x | x
CCC(=O)N1CCc2cc(S(=O)(=O)NC(CC(C)C)C(=O)Nc3cc(C)ccc3OC)ccc21 (centres undefined) | x | 18.4µM* | u | x | x
COC(=O)c1c(NC(=O)c2ccc(C(=O)c3ccccc3)cc2)sc2c1CC(C)(C)NC2(C)C | 10.0% | -14.2% | u | -2.1% | -4.0
O=C(O)/C=C/C(=O)NCc1cn(-c2ccccc2)nc1-c1cccc(Br)c1 | -13.7% | 1.6% | -1.7% | -18.0% | -57.8*
O=C(NC1CC1)c1cccc2c1C(=O)c1ccc(N3CCC(Cc4ccccc4)CC3)cc1S2(=O)=O | 1.6% | 23.1µM* | 13µM* | 0.6% | 16.8
CCOc1ccc(NC(=O)CSc2ccc(-c3cccnc3)nn2)cc1 | -6.0% | -7.9% | 2.2% | 12.7% | i
Cc1cccc2cc(C#N)c(SCCN3CCCCC3)nc12 | u | u | u | u | -59.0*
CN1CCN(C(=O)c2ccc(OCCOc3ccccc3)cc2)CC1 | 1.9% | 8.8% | -9.2% | 0.7% | -2.2
C[C@@H]1CN([C@@H](C)CO)S(=O)(=O)c2ccc(C#CC3CCCCC3)cc2O[C@@H]1CN(C)Cc1cccnc1 | u | 14.6µM* | 5.17µM* | u | -66.3*
CCC(=O)N1c2ccc(S(=O)(=O)CCC(=O)N3CCN(c4ccccc4F)CC3)cc2CC1C (centres undefined) | -2.0% | u | 16.4µM* | -2.3% | -21.8
